RE007 growth inh: less growth of the S. pombe RE007 Vpr strain | S. pombe RE007 Vpr strain, BacTiter-Glo ATP luminescence, 24 h | actives 0.21% (n = 360,000) | Potency, µM (top dose mostly 92.2 µM), for the others: top-dose activity change, negative = less growth, actives largely listed as inhibitors; active = well fitted falling curve with a large enough effect; inconclusive = small, poorly fitted or top-dose-only effect; inactive = no such curve, though single readings can be large or run the other way; also: potency is read from the fitted curve at half-maximal effect; % is scaled to controls: 0 for no effect and ±100 for the full control effect; nearly all actives have a fitted effect of over 50% in size
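Fission yeast RE007 carrying one integrated HIV-1 vpr copy, seeded at OD 0.01 in PMG+AL medium with 23 nL pinned compound. Grown 24 h at 30 degrees; viability read by BacTiter-Glo luminescence after 5 min.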
Shiga toxin inh: blocks Shiga toxin action in Vero cells; Vero cells, Shiga toxin protein synthesis inhibition reporter; inhibition, % at 38.7 µM; actives 9.2% (n = 290,000); in the data active = inhibition mostly above about 28%, no sharp cut-off; inactive = mostly below about 43%; also: 0% is about no effect
Cycloheximide cs: affects cycloheximide protein synthesis inhibition readout, counter-screen. max response, %. cell reporter, cycloheximide protein synthesis inhibition counterscreen. actives 12% (n = 300,000). AID 2314; in the data active = max response mostly above about 13%, no sharp cut-off; inactive = mostly below about 14%; also: read at 38.3 µM for the half of the compounds with a filed dose; 0% is about no effect
LmPK inhibitor: LmPK (Leishmania mexicana) enzyme inhibition; Potency, µM (highest dose often 57.5 µM), without a hit: at the top dose activity change, negative = inhibition, hits mostly inhibitors; AID 1721; actives 0.37% (n = 290,000); purified LmPK, Kinase-Glo ATP luminescence, 1 h; Q27686; also: potency is read from the fitted curve at half-maximal effect; % is scaled to controls: 0 for no effect and ±100 for the full control effect
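Screened at intermediate enzyme activity to detect both inhibitors and activators: LmPK at 0.1 nM, with a 0.5 nM enzyme column as activation reference. PEP 0.5 mM, ADP 0.1 mM; ATP detected by luminescence after 1 h.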
Giardia FBPA inh: inhibitors of Giardia lamblia fructose-1,6-bisphosphate aldolase. A8B2U2. AID 2451. actives 0.71% (n = 290,000). Potency, µM (series often up to 59.6 µM), for the others: at the highest dose activity, negative = inhibition, usual class: inhibitors. purified Giardia FBPA; also: potency is read from the fitted curve at half-maximal effect; % is scaled to controls: 0 for no effect and ±100 for the full control effect; nearly all actives have a fitted effect of over 55% in size
Target sequence (A8B2U2 whole entry, looked up): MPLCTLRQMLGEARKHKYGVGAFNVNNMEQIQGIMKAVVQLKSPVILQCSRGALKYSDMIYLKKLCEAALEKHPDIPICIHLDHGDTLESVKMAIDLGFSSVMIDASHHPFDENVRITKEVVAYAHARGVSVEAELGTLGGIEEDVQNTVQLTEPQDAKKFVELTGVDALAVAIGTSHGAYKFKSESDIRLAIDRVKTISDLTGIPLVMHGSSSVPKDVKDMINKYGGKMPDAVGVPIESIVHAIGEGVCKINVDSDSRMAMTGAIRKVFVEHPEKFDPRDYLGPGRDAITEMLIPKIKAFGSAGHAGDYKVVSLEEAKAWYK
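40 nM FBPA preincubated 10 min at RT with compound (up to 57.5 uM final), then substrate plus GAPDH/TPI/NAD/arsenate coupling and diaphorase/resazurin added. Fluorescence read after 20 min at RT, 525/598 nm.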
Tb PYK inh: inhibitors of Trypanosoma brucei pyruvate kinase; Q57TT1; TbPYK enzyme, Kinase-Glo Plus ATP luminescence, 45 min; Potency, µM (doses to about 76.8 µM), inactives show at the highest dose activity, negative = inhibition, hits mostly inhibitors; actives 0.12% (n = 410,000); AID 624173; also: potency is read from the fitted curve at half-maximal effect; % is scaled to controls: 0 for no effect and ±100 for the full control effect; nearly all actives have a fitted effect of over 50% in size
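Glycolytic pyruvate kinase of T. brucei was incubated with substrate, test compound and 130 uM ADP for 45 minutes at room temperature. Luminescent Kinase-Glo Plus signal was measured after 10 minutes.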
* marks the source's active call; other numbers are inactive results; ? = inconclusive; nt = not tested or not shown; [ ] = remark or other dose. The full list was thinned out, with hits kept by preference. Unless noted, calls follow the shape of the dose curve; as a rule, active = well fitted curve in the direction sought with a large enough effect; inconclusive = small, poorly fitted or top-dose-only effect, or another doubt; inactive = no such curve, though single readings can be large; an effect the other way counts as inactive or inconclusive.

SMILES	RE007 growth inh	Shiga toxin inh	Cycloheximide cs	LmPK inhibitor	Giardia FBPA inh	Tb PYK inh
CC(=O)N(C)c1ccc(NC(=O)/C=C/c2ccccc2Cl)cc1	0%	41*	80*	1%	1%	-2%
CC1=C(C(N)=O)C(c2ccc(C)cc2)n2nc(SCc3ccccc3F)nc2N1 (configuration not stated)	nt	nt	nt	nt	nt	-18%
CCN(CC)CCCNc1nc(-n2nc(C)cc2C)nc2sc3c(c12)CC(C)(C)OC3	-1%	52	13*	0%	1%	1%
COC(=O)c1ccccc1NC(=O)c1ccc(COc2cc(C)cc(C)c2)o1	-2%	-10	3	2%	-2%	0%
COCC1=C(C(=O)OC(C)OC(=O)OC(C)C)N2C(=O)C(NC(=O)/C(=N/OC)c3csc(N)n3)[C@H]2SC1 (some centres not stated)	nt	nt	nt	nt	nt	-10%
COc1cccc(N/C=C/C(=O)c2ccc(C)cc2)c1	-18%	63*	21*	-6%	22%	-25%
N/C(=N\OC(=O)c1cccc(Br)c1)c1ccncc1	3%	83*	35*	2%	2%	-4%
O=C(CSc1nnc(SCc2ccccc2)s1)N/N=C/C=C\c1ccco1	3%	-9	-3	2%	-28%	-14%
Cn1c(SCc2nc3ccccc3n2CCO)nc2ccccc21	-16%	-11	-5	0%	-11%	11%
CC(C)N1CCCC(CNC(=O)CCc2nnc(CCCCc3ccccc3)o2)C1 (configuration not stated)	-12%	-7	2	4%	0%	3%
CCCCSc1nnc2c(n1)[nH]c1ccccc12	-14%	128*	46*	-1%	-5%	-13%
COCCCn1c(C23CC4CC(CC(C4)C2)C3)n[nH]c1=S	10%	0	1	-9%	25%	?
Cn1c(=O)c(C(=O)COC(=O)c2cc(-c3ccco3)nc3ccccc23)c(N)n(CC2CC2)c1=O	nt	31	22*	5%	-24%	nt
O=C(N/N=C\C=C\c1ccc([N+](=O)[O-])o1)c1cccs1	-10%	100*	33*	1%	-18%	1%
CN(C)c1ncc2nc(-c3ccccc3)c(=O)n(C[C@H]3CCCO3)c2n1	nt	nt	nt	nt	-20%	nt
COc1nc(Nc2ccccc2F)nc(OC)n1	3%	21	12*	-6%	15%	-3%
COc1ccc2nc(NC(=O)CNS(=O)(=O)c3cccs3)sc2c1	-1%	10	12	6%	4%	-5%
Cc1ccccc1C(=O)Nc1ccc(NC(=O)c2cccs2)cc1	nt	nt	nt	nt	nt	13%
CN(C)c1ccc(N=Nc2cccc3ccoc23)cc1	nt	137*	56*	-15%	-5%	2%
COc1ccc2oc(C(=O)N(C)CCOc3ccccc3)c(C)c2c1	16%	83*	38*	-11%	nt	-7%
Cc1c2cnn(CC(=O)N3CCC4(CC3)OCCO4)c(=O)c2c(C)n1Cc1ccccc1Cl	3%	14	14*	-1%	-1%	3%
CCOC(=O)Cc1cc(-c2ccc(OC)cc2)nc2ccc3ccccc3c12	-2%	-2	-2	3%	-10%	10%
CC1CCN(C(=O)CNC(=O)c2cccc(OC(F)F)c2)CC1	0%	49*	18*	-2%	5%	1%
O=C(CNC1CCCC1)Nc1ccc(N2CCCCCC2)cc1	-6%	83*	56*	-1%	?	4%
O=C(O)/C=C/c1ccc(S(=O)(=O)N2CCN(CCN3C(=O)C4C5C=CC(C5)C4C3=O)CC2)cc1 (configuration not stated)	8%	-4	-4	-2%	2%	-6%
SMILES	RE007 growth inh	Shiga toxin inh	Cycloheximide cs	LmPK inhibitor	Giardia FBPA inh	Tb PYK inh
COc1ccc(CC(N)c2csc(Nc3ccc(C(=O)c4ccccc4)cc3)n2)cc1 (configuration not stated)	-5%	nt	nt	nt	nt	4%
CCOC(=O)c1ccc2nc(C)c3c(c2c1)OC(C)C3 (configuration not stated)	-13%	-7	4	3%	6%	1%
CCc1ccccc1NC(=O)CNC(=O)c1ccccc1OCc1c(C)noc1C	-7%	nt	nt	nt	nt	14%
O=C(Nc1ccc2c(c1)OCO2)C(=O)c1c[nH]c2ccccc12	-2%	72*	28*	-11%	nt	-9%
CC(C)(C)OC(=O)N[C@@H](Cc1ccccc1)C(=O)N1CCC(C(=O)N[C@@H](Cc2c[nH]c3ccccc23)C(=O)O)CC1	-4%	-12	-1	1%	-5%	-4%
CCc1nc2c(OCC3CCCCC3)cccn2c1N(C)C(=O)c1ccc(C)cc1	-8%	nt	nt	nt	nt	-4%
COc1ccc(-c2nc3sc(CCNC(=O)C(=O)Nc4ccc(C)c(F)c4)c(C)n3n2)cc1	nt	nt	nt	nt	nt	1%
COc1ccc(/C=C2/SC(=O)N(CC(O)Cn3c4ccccc4c4ccccc43)C2=O)cc1 (configuration not stated)	0%	-9	-1	3%	-9%	-8%
CCOC(=O)N/N=C1\CCc2ccccc21	-2%	73*	38*	-9%	-4%	-15%
COc1cccc(NC(=O)c2oc3ccccc3c2NC(=O)c2ccc(OC(C)C)cc2)c1	nt	nt	nt	nt	nt	0%
Cc1cc(C(=O)COC(=O)c2ccc[nH]c2=O)c(C)n1C	6%	17	9	0%	6%	2%
C(=N\n1cnnc1)/c1ccc(OCc2cccc3ccccc23)cc1	-13%	33	20*	9%	-1%	-11%
O=C1CC(c2ccc(O[C@@H]3OC(CO)[C@@H](O)C(O)C3O)cc2)Oc2cc(O)ccc21 (some centres not stated)	nt	nt	nt	nt	2%	nt
CCCCn1nnc(NC(=O)c2ccc(-c3cccc(Cl)c3)o2)n1	13%	68*	33*	2%	0%	-5%
CC(=O)Nc1ccc(Nc2ncnc3c2cnn3C)cc1	nt	nt	nt	nt	nt	-1%
CCOC(=O)c1sc(NCCNc2nc(C)c(C(=O)OCC)s2)nc1C	11%	8	-3	3%	3%	2%
Cc1ccccc1-n1c(SCC(=O)NC(N)=O)nc2sc(-c3ccccc3)cc2c1=O	4%	24	18*	6%	1%	1%
COC(=O)c1ccc(CSCC(=O)Nc2cc(OC)cc(OC)c2)o1	11%	4	-6	2%	-1%	-5%
COC(=O)c1ccccc1NC(=O)N1CCC(N2CCN(Cc3ccc(F)cc3)C(=O)C2=O)CC1	nt	nt	nt	nt	nt	-2%
CN(Cc1ccccc1)C(=O)c1ccc2c(c1)OCO2	14%	16	15*	0%	-2%	7%
Cc1cccnc1NC(=O)Nc1cccc(Cl)c1	8%	60*	13	2%	-5%	0%
CC(=O)Nc1ccc2c(c1)Cc1cc(N3C(=O)C=CC3=O)ccc1-2	4.5µM*	nt	nt	nt	nt	?
CCN(CC)c1ccc(/C=N/NC(=O)CNC(=O)c2ccccn2)cc1	9%	84	12	0%	3%	1%
CCOC(=O)Cc1csc(NC(=O)Nc2ccc(C)cc2)n1	4%	50*	27*	-17%	0%	1%
COc1ccc(Cc2nc(-c3ccc(Br)o3)no2)cc1OC	-12%	52	18*	11%	-28%	-12%
COc1ccc(-c2nc3cnc(OC)nc3n(Cc3cccc(OC)c3)c2=O)cc1	nt	nt	nt	nt	-9%	-4%
COc1ccc(/C(N)=N/OC(=O)c2cccc([N+](=O)[O-])c2C)cc1OC	3%	-8	-3	1%	-3%	-3%
